Assay results published in PubChem BioAssay AID1159580 (chemical genetic matrix, 2015).
Several values for one entry are separate records, joined by “and”; a condition that tells them apart may be missing. Identical values can stand only once. Out of some 5,500 compounds screened, about 2,000 (36%) were called active. Not shown: some 18% with an inconclusive outcome. No stated cut-off is given here; in the data, active means normalized growth mostly below about 0.91 (no sharp cut-off); inconclusive means no clear call, values can overlap the other calls; inactive means mostly above about 0.92. Some of the results follow.

Assay: chemical genetic growth profiling, strain panel (AID 1159580);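 further: tested at 20 µM; growth read once vehicle control cultures reached saturation at 30 °C; 1 = growth at the plate median or of vehicle wells; lower values mean less growth of the strain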
Conditions: S. cerevisiae deletion strains, growth OD

Measured: normalized growth

C1N2CN3CN1CN(C2)C3
inactive: locus YAL013W, strain DEP1, hits give low values 0.975 | locus YAL021C, strain ccr4, hits give low values 0.986 | locus YAL026C, strain drs2, hits give low values 1 | locus YAL030W, strain snc1, hits give low values 0.993 | locus YBL061C, strain skt5, hits give low values 0.991 | locus YBR009C, strain hhf1, hits give low values 1.03 | locus YBR021W, strain FUR4, hits give low values 1.06 | locus YBR023C, strain chs3, hits give low values 0.984 | locus YBR171W, strain sec66, hits give low values 0.991 | locus YBR229C, strain ROT2, hits give low values 0.949 | locus YBR231C, strain swc5, hits give low values 1 | locus YBR279W, strain paf1, hits give low values 0.985 | locus YCL011C, strain gbp2, hits give low values 0.986 | locus YCL016C, strain dcc1, hits give low values 0.961 | locus YCL029C, strain bik1, hits give low values 0.977 | locus YCL061C, strain MRC1, hits give low values 0.987 | locus YCL069W, strain vba3, hits give low values 1 | locus YCR088W, strain abp1, hits give low values 0.982 | locus YDL005C, strain med2, hits give low values 0.999 | locus YDL035C, strain GPR1, hits give low values 0.989 | locus YDL040C, strain nat1, hits give low values 0.996 | locus YDL074C, strain BRE1, hits give low values 0.972 | locus YDL101C, strain DUN1, hits give low values 0.955 | locus YDL134C, strain PPH21, hits give low values 0.983 | locus YDL185W, strain tfp1, hits give low values 0.951 | locus YDL192W, strain arf1, hits give low values 0.972 | locus YDR001C, strain nth1, hits give low values 0.994 | locus YDR069C, strain doa4, hits give low values 1.03 | locus YDR101C, strain arx1, hits give low values 0.977 | locus YDR137W, strain rgp1, hits give low values 0.985 | locus YDR150W, strain NUM1, hits give low values 0.972 | locus YDR159W, strain sac3, hits give low values 1.04 | locus YDR162C, strain NBP2, hits give low values 0.954 | locus YDR195W, strain ref2 1.01 | locus YDR297W, strain sur2, hits give low values 0.986 | locus YDR318W, strain mcm21, hits give low values 0.98 | locus YDR334W, strain swr1, hits give low values 0.974 | locus YDR335W, strain msn5, hits give low values 0.997 | locus YDR388W, hits give low values 0.976 | locus YDR392W, strain spt3, hits give low values 0.923 | locus YDR502C, strain sam2, hits give low values 0.966 | locus YEL003W, strain gim4, hits give low values 1 | locus YEL037C, strain rad23, hits give low values 0.982 | locus YEL061C, strain CIN8 (second series), hits give low values 0.978 | locus YEL061C, strain CIN8, hits give low values 0.983 | locus YER015W, strain faa2, hits give low values 0.988 | locus YER016W, strain bim1, hits give low values 0.999 | locus YER110C, hits give low values 0.975 | locus YER111C, strain swi4, hits give low values 0.978 | locus YER155C, strain BEM2 (second series), hits give low values 0.991 | locus YER155C, strain BEM2, hits give low values 0.982 | locus YER167W, strain BCK2, hits give low values 0.984 | locus YFR010W, strain ubp6, hits give low values 0.988 | locus YGL078C, strain dbp3, hits give low values 0.942 | locus YGL086W, strain mad1, hits give low values 0.991 | locus YGL167C, strain pmr1, hits give low values 0.992 | locus YGL173C, strain kem1, hits give low values 0.994 | locus YGL227W, strain vid30, hits give low values 1 | locus YGL240W, strain doc1, hits give low values 0.999 | locus YGL248W, strain PDE1, hits give low values 0.973 | locus YGL253W, strain hxk2, hits give low values 0.998 | locus YGR078C, strain PAC10, hits give low values 0.973 | locus YGR135W, strain pre9, hits give low values 0.934 | locus YGR229C, strain SMI1, hits give low values 0.966 | locus YGR252W, strain gcn5, hits give low values 1.12 | locus YHR013C, strain ard1, hits give low values 0.95 | locus YHR027C, strain rpn1, hits give low values 0.99 | locus YHR030C, strain SLT2, hits give low values 0.99 and 0.968 | locus YHR079C, strain IRE1 (second series), hits give low values 0.974 | locus YHR079C, strain IRE1, hits give low values 0.929 | locus YHR094C, strain hxt1, hits give low values 0.976 | locus YHR129C, strain ARP1, hits give low values 0.978 | locus YHR142W, strain chs7, hits give low values 0.973 | locus YHR200W, strain rpn10, hits give low values 0.975 | locus YIL066C, strain RNR3, hits give low values 0.984 | locus YIL073C, strain SPO22, hits give low values 0.895 | locus YIL125W, strain kgd1, hits give low values 0.979 | locus YIR030C, strain dcg1, hits give low values 0.976 | locus YJL092W, strain hpr5, hits give low values 0.982 | locus YJL095W, strain BCK1 (second series), hits give low values 0.986 | locus YJL095W, strain BCK1, hits give low values 0.988 and 0.948 | locus YJL115W, strain asf1, hits give low values 0.985 | locus YJL129C, strain trk1, hits give low values 0.979 | locus YJL134W, strain LCB3, hits give low values 0.98 | locus YJL154C, strain vps35, hits give low values 0.991 | locus YJL164C, strain tpk1, hits give low values 0.99 | locus YJL166W, strain qcr8, hits give low values 0.964 | locus YJL168C, strain set2, hits give low values 0.985 | locus YJL187C, strain SWE1 (second series), hits give low values 0.975 | locus YJL187C, strain SWE1, hits give low values 0.988 | locus YJR043C, strain POL32, hits give low values 0.997 | locus YJR066W, strain TOR1, hits give low values 0.987
